# Results reported in PubChem BioAssay AID1159580 (chemical genetic matrix, 2015).
# In all, about 5,500 compounds went through this assay and about 2,000 (36%) were called active. About 18% were inconclusive and are not listed. The list shows a part of the results. Unmarked numbers belong to inactive results. No stated cut-off is given here; in the data, active means normalized growth mostly below about 0.91 (no sharp cut-off); inconclusive means no clear call, values can overlap the other calls; inactive means mostly above about 0.92.
# Assay: chemical genetic growth profiling, strain panel (AID 1159580);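 further: tested at 20 µM; growth read once vehicle control cultures reached saturation at 30 °C; 1 = growth at the plate median or of vehicle wells; lower values mean less growth of the strain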
# Conditions: growth OD
# [1] = S. cerevisiae deletion strains, locus YAL013W, strain DEP1, active compounds read low
# [2] = S. cerevisiae deletion strains, locus YDL101C, strain DUN1, active compounds read low
# [3] = S. cerevisiae deletion strains, locus YDR150W, strain NUM1, active compounds read low
# [4] = S. cerevisiae deletion strains, locus YHR030C, strain SLT2, active compounds read low
# [5] = S. cerevisiae deletion strains, locus YJR075W, strain HOC1, active compounds read low
# [6] = S. cerevisiae deletion strains, locus YPL055C, strain LGE1, active compounds read low
smiles,measurement,setting,value
COc1cc2nc(-c3cccs3)oc(=O)c2cc1OC,normalized growth,[1],0.984
same,normalized growth,"S. cerevisiae deletion strains, locus YBR229C, strain ROT2, active compounds read low",0.984
same,normalized growth,[2],0.987
same,normalized growth,[3],0.908
same,normalized growth,"S. cerevisiae deletion strains, locus YEL061C, strain CIN8, active compounds read low",0.981
same,normalized growth,"S. cerevisiae deletion strains, locus YGR078C, strain PAC10, active compounds read low",0.987
same,normalized growth,"S. cerevisiae deletion strains, locus YGR229C, strain SMI1, active compounds read low",1
same,normalized growth,[4],0.864
same,normalized growth,"S. cerevisiae deletion strains, locus YHR087W, strain rtc3, active compounds read low",0.985
same,normalized growth,"S. cerevisiae deletion strains, locus YJL187C, strain SWE1, active compounds read low",0.999
same,normalized growth,"S. cerevisiae deletion strains, locus YJR043C, strain POL32, active compounds read low",0.978
same,normalized growth,[5],0.971
same,normalized growth,"S. cerevisiae deletion strains, locus YLR039C, strain RIC1, active compounds read low",0.999
same,normalized growth,"S. cerevisiae deletion strains, locus YLR058C, strain SHM2 (second series), active compounds read low",0.994
same,normalized growth,"S. cerevisiae deletion strains, locus YLR085C, strain ARP6, active compounds read low",0.936
same,normalized growth,"S. cerevisiae deletion strains, locus YLR262C, strain YPT6, active compounds read low",1.01
same,normalized growth,"S. cerevisiae deletion strains, locus YML094W, strain GIM5, active compounds read low",0.978
same,normalized growth,"S. cerevisiae deletion strains, locus YMR219W, strain ESC1, active compounds read low",0.994
same,normalized growth,"S. cerevisiae deletion strains, locus YMR263W, strain SAP30, active compounds read low",0.9
same,normalized growth,"S. cerevisiae deletion strains, locus YMR307W, strain GAS1, active compounds read low",0.945
same,normalized growth,"S. cerevisiae deletion strains, locus YNL153C, strain GIM3, active compounds read low",0.971
same,normalized growth,"S. cerevisiae deletion strains, locus YNL298W, strain CLA4 (second series), active compounds read low",0.993
same,normalized growth,"S. cerevisiae deletion strains, locus YNL322C, strain KRE1, active compounds read low",0.984
same,normalized growth,"S. cerevisiae deletion strains, locus YNR030W, strain Alg12, active compounds read low",0.983
same,normalized growth,[6],1.11
same,normalized growth,"S. cerevisiae deletion strains, locus YPL241C, strain CIN2, active compounds read low",0.976
same,normalized growth,"S. cerevisiae deletion strains, locus YPR135W, strain CTF4, active compounds read low",0.879
same,normalized growth,"S. cerevisiae strains, strain wild type, active compounds read low",1
Cc1ccc2nc(-c3ccc([N+](=O)[O-])o3)oc(=O)c2c1,normalized growth,"S. cerevisiae deletion strains, locus YAR019C, strain CDC15, active compounds read low",0.0888 (active)
same,normalized growth,"S. cerevisiae deletion strains, locus YBL105C, strain PKC1, active compounds read low",0.0913 (active)
same,normalized growth,"S. cerevisiae deletion strains, locus YBR135W, strain CKS1, active compounds read low",0.193 (active)
same,normalized growth,"S. cerevisiae deletion strains, locus YBR136W, strain MEC1, active compounds read low",0.181 (active)
same,normalized growth,"S. cerevisiae deletion strains, locus YBR160W, strain CDC28, active compounds read low",0.231 (active)
same,normalized growth,"S. cerevisiae deletion strains, locus YDL017W, strain CDC7, active compounds read low",0.259 (active)
same,normalized growth,"S. cerevisiae deletion strains, locus YDL028C, strain MPS1, active compounds read low",0.595 (active)
same,normalized growth,[2],0.162 (active)
same,normalized growth,"S. cerevisiae deletion strains, locus YDL214C, strain PRR2, active compounds read low",0.1 (active)
same,normalized growth,"S. cerevisiae deletion strains, locus YDR226W, strain ADK1, active compounds read low",0.361 (active)
same,normalized growth,"S. cerevisiae deletion strains, locus YDR477W, strain SNF1, active compounds read low",0.0976 (active)
same,normalized growth,"S. cerevisiae deletion strains, locus YER123W, strain YCK3, active compounds read low",0.14 (active)
same,normalized growth,"S. cerevisiae deletion strains, locus YER133W, strain GLC7, active compounds read low",0.116 (active)
same,normalized growth,"S. cerevisiae deletion strains, locus YFL009W, strain cdc4, active compounds read low",0.37 (active)
same,normalized growth,"S. cerevisiae deletion strains, locus YFL029C, strain CAK1, active compounds read low",0.124 (active)
same,normalized growth,"S. cerevisiae deletion strains, locus YFR019W, strain FAB1, active compounds read low",0.112 (active)
same,normalized growth,"S. cerevisiae deletion strains, locus YFR028C, strain CDC14, active compounds read low",0.149 (active)
same,normalized growth,"S. cerevisiae deletion strains, locus YGR040W, strain KSS1, active compounds read low",0.109 (active)
same,normalized growth,"S. cerevisiae deletion strains, locus YGR052W, strain FMP48, active compounds read low",0.112 (active)
same,normalized growth,"S. cerevisiae deletion strains, locus YGR092W, strain DBF2, active compounds read low",0.108 (active)
same,normalized growth,[4],0.141 (active)
same,normalized growth,"S. cerevisiae deletion strains, locus YHR079C, strain IRE1, active compounds read low",0.139 (active)
same,normalized growth,"S. cerevisiae deletion strains, locus YHR082C, strain KSP1, active compounds read low",0.131 (active)
same,normalized growth,"S. cerevisiae deletion strains, locus YHR205W, strain SCH9, active compounds read low",0.00195 (active)
same,normalized growth,"S. cerevisiae deletion strains, locus YIL147C, strain SLN1, active compounds read low",0.52 (active)
same,normalized growth,"S. cerevisiae deletion strains, locus YJL095W, strain BCK1, active compounds read low",0.121 (active)
same,normalized growth,"S. cerevisiae deletion strains, locus YJL157C, strain FAR1, active compounds read low",0.0957 (active)
same,normalized growth,"S. cerevisiae deletion strains, locus YJR016C, strain ILV3, active compounds read low",0.376 (active)
same,normalized growth,"S. cerevisiae deletion strains, locus YJR066W, strain TOR1 (second series), active compounds read low",0.103 (active)
same,normalized growth,"S. cerevisiae deletion strains, locus YJR066W, strain TOR1, active compounds read low",0.121 (active)
same,normalized growth,"S. cerevisiae deletion strains, locus YKL048C, strain ELM1, active compounds read low",0.119 (active)
same,normalized growth,"S. cerevisiae deletion strains, locus YKL067W, strain YNK1, active compounds read low",0.138 (active)
same,normalized growth,"S. cerevisiae deletion strains, locus YKL101W, strain HSL1, active compounds read low",0.107 (active)
same,normalized growth,"S. cerevisiae deletion strains, locus YKL193C, strain SDS22, active compounds read low",0.142 (active)
same,normalized growth,"S. cerevisiae deletion strains, locus YKL203C, strain TOR2, active compounds read low",0.101 (active)
same,normalized growth,"S. cerevisiae deletion strains, locus YLR113W, strain HOG1, active compounds read low",0.157 (active)
same,normalized growth,"S. cerevisiae deletion strains, locus YLR133W, strain CKI1, active compounds read low",0.0945 (active)
same,normalized growth,"S. cerevisiae deletion strains, locus YLR403W, strain SFP1, active compounds read low",0.000914 (active)
same,normalized growth,"S. cerevisiae deletion strains, locus YML070W, strain DAK1, active compounds read low",0.12 (active)
same,normalized growth,"S. cerevisiae deletion strains, locus YMR001C, strain CDC5, active compounds read low",0.127 (active)
same,normalized growth,"S. cerevisiae deletion strains, locus YMR205C, strain PFK2 (second series), active compounds read low",0.11 (active)
same,normalized growth,"S. cerevisiae deletion strains, locus YMR277W, strain FCP1, active compounds read low",0.124 (active)
same,normalized growth,"S. cerevisiae deletion strains, locus YNL006W, strain LST8, active compounds read low",0.0975 (active)
same,normalized growth,"S. cerevisiae deletion strains, locus YNL020C, strain ARK1, active compounds read low",0.105 (active)
same,normalized growth,"S. cerevisiae deletion strains, locus YNL161W, strain CBK1, active compounds read low",0.142 (active)
same,normalized growth,"S. cerevisiae deletion strains, locus YNL183C, strain NPR1, active compounds read low",0.118 (active)
same,normalized growth,"S. cerevisiae deletion strains, locus YNL207W, strain RIO2, active compounds read low",0.12 (active)
same,normalized growth,"S. cerevisiae deletion strains, locus YNL222W, strain SSU72, active compounds read low",0.101 (active)
same,normalized growth,"S. cerevisiae deletion strains, locus YNL307C, strain MCK1 (second series), active compounds read low",0.1 (active)
same,normalized growth,"S. cerevisiae deletion strains, locus YOL078W, strain AVO1, active compounds read low",0.164 (active)
same,normalized growth,"S. cerevisiae deletion strains, locus YOL136C, strain PFK27, active compounds read low",0.19 (active)
same,normalized growth,"S. cerevisiae deletion strains, locus YOR061W, strain CKA2, active compounds read low",0.0958 (active)
same,normalized growth,"S. cerevisiae deletion strains, locus YOR119C, strain RIO1, active compounds read low",0.123 (active)
same,normalized growth,"S. cerevisiae deletion strains, locus YOR231W, strain MKK1, active compounds read low",0.127 (active)
same,normalized growth,"S. cerevisiae deletion strains, locus YOR329C, strain SCD5, active compounds read low",0.0982 (active)
same,normalized growth,"S. cerevisiae deletion strains, locus YPL031C, strain PHO85, active compounds read low",0.102 (active)
same,normalized growth,"S. cerevisiae deletion strains, locus YPL153C, strain RAD53, active compounds read low",0.136 (active)
same,normalized growth,"S. cerevisiae deletion strains, locus YPL204W, strain HRR25, active compounds read low",0.116 (active)
same,normalized growth,"S. cerevisiae deletion strains, locus YPL209C, strain IPL1, active compounds read low",0.179 (active)
same,normalized growth,"S. cerevisiae deletion strains, locus YPL256C, strain CLN2, active compounds read low",0.174 (active)
same,normalized growth,"S. cerevisiae deletion strains, locus YPR025C, strain CCL1, active compounds read low",0.119 (active)
same,normalized growth,"S. cerevisiae deletion strains, locus YPR111W, strain DBF20, active compounds read low",0.32 (active)
same,normalized growth,"S. cerevisiae deletion strains, strain NNK1, active compounds read low",0.93
same,normalized growth,"S. cerevisiae deletion strains, strain TSCII, active compounds read low",0.106 (active)
CC(=O)NCCc1c[nH]c2ccccc12,normalized growth,[1],1
same,normalized growth,"S. cerevisiae deletion strains, locus YAL040C, strain CLN3, active compounds read low",1.01
same,normalized growth,"S. cerevisiae deletion strains, locus YCL061C, strain MRC1 (second series), active compounds read low",1
same,normalized growth,[3],1
same,normalized growth,"S. cerevisiae deletion strains, locus YER002W, strain NOP16, active compounds read low",1
same,normalized growth,[5],1
same,normalized growth,"S. cerevisiae deletion strains, locus YNL175C, strain NOP13, active compounds read low",1.01
same,normalized growth,"S. cerevisiae deletion strains, locus YNL197C, strain WHI3, active compounds read low",1
same,normalized growth,"S. cerevisiae deletion strains, locus YNL224C, strain SQS1, active compounds read low",1.01
same,normalized growth,"S. cerevisiae deletion strains, locus YOR083W, strain WHI5 (second series), active compounds read low",1.02
same,normalized growth,[6],1
